Screening data from PubChem BioAssay.
Anthrax LF inh2 = Bacillus anthracis LF protease inhibitors, primary screen, biochemical, multiplex microsphere, MLPCN library; multiplex microsphere protease cleavage assay; inhibition, % at 10 µM; Lethal factor (Bacillus anthracis), P15917; 360,000 tested, 0.12% active; note: plate controls were buffer without enzyme for full effect and enzyme alone for no effect
Target sequence (P15917 whole entry, looked up): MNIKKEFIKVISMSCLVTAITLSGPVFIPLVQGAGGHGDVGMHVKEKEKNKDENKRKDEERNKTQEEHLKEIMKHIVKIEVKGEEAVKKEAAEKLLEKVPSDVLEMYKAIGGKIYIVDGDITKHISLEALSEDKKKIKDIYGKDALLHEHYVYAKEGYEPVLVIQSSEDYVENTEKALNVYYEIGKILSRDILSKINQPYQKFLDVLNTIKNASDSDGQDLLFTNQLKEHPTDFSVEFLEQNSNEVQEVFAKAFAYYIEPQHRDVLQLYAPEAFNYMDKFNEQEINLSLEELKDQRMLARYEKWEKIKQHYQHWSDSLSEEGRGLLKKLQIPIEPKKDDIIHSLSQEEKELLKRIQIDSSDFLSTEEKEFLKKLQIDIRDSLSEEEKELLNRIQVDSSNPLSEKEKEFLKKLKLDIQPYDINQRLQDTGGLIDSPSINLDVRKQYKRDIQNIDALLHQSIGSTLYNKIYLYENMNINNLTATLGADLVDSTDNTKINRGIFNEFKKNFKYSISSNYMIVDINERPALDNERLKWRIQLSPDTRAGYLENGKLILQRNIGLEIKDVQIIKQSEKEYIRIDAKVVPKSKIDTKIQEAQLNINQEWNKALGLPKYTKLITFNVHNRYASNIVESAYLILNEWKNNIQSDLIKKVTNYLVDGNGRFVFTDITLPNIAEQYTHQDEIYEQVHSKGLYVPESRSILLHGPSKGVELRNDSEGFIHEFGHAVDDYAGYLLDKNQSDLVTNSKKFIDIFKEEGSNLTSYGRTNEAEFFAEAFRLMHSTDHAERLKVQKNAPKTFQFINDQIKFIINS
Autofluor counter = counter-screen for toxin protease inhibitors: compound fluorescence; 360,000 tested, 3.1% active; compound autofluorescence counterscreen, microsphere flow cytometry; active compounds read high; fluorescence intensity (test concentration not listed); in the data active = fluorescence intensity above about 16000; inconclusive = no clear call, values can overlap the other calls
BoNT-F LC inh = BoNT/F light chain protease inhibitors, primary screen, biochemical, flow cytometry, MLPCN library; 360,000 tested, 0.22% active; inhibition, % at 10 µM; AID 588497, 2011; Multiplex microsphere protease cleavage assay; in the data active = inhibition above about 35%, passing the limit was not always enough; inconclusive = no clear call, values can overlap the other calls; note: plate controls were buffer without enzyme for full effect and enzyme alone for no effect
BoNT-A LC inh2 = BoNT/A light chain protease inhibitors, primary screen, biochemical, flow cytometry, MLPCN library; multiplex microsphere protease substrate cleavage; inhibition, % at 10 µM; 360,000 tested, 0.17% active; AID 588499, 2011; note: plate controls were buffer without enzyme for full effect and enzyme alone for no effect
The depositor's hits bear a star; ? = inconclusive. An excerpt weighted towards active compounds, which were near 3.5% of everything screened. Cut-off read from the data, not from the text of the source, unless noted: active = inhibition above about 30%; inconclusive = no clear call, values can overlap the other calls; inactive = below that.

SMILES	Anthrax LF inh2	Autofluor counter	BoNT-F LC inh	BoNT-A LC inh2
O=C1COc2ccc(OCc3ccc(F)cc3)cc21	-1	23249*	0	-2
O=C(Cc1ccccc1)N/N=C/c1cc(Br)c(Br)o1	2	16918*	-4	?
Cc1ccc(S(=O)(=O)CCC(=O)OCc2nc(N)nc(Nc3ccccc3C)n2)cc1	4	5567	-7	0
COc1ccc(C2=NOC3(CC(=O)N(c4ccc5ccccc5c4)C3=O)C2)c(OC)c1 (stereo unspecified)	-2	17080*	-7	?
COc1cccc(CNc2ccc(N3CCC(C)CC3)cc2)c1OC	-4	19533*	-5	3
CC(C)(C)C(=O)N1CCN(c2ncnc3scc(-c4ccccc4)c23)CC1	-11	4073	14	3
CC1CN(c2nc3c(c(=O)n(C)c(=O)n3C)n2Cc2c(Cl)cccc2Cl)CC(C)O1 (stereo unspecified)	0	4723	3	0
COCc1c(C(=O)NCCc2ccc(OC(F)F)cc2)oc2ccccc12	3	3747	10	0
Cc1ccc(NC(=O)CCc2ccc(S(=O)(=O)N3CCOCC3)cc2)c(C)c1	-8	20854*	3	?
COc1ccc(C(=O)Nc2c(Cl)cc(Cl)cc2C(=O)NCCN2CCOCC2)cc1	0	21881*	-2	?
C=CCSc1n[nH]c(-c2ccc(OCCCC)cc2)n1	-2	16907*	-4	-2
CC(NS(C)(=O)=O)C(c1cccs1)N1CCN(c2ccc(F)cc2)CC1 (stereo unspecified)	0	9747	2	1
Cc1nnc(SCC(=O)Nc2nc(-c3ccccc3)cs2)n1N	-3	22717*	-1	-1
COc1ccc(CCNC(=O)Cn2cnc3c(cnn3-c3ccccc3Cl)c2=O)cc1OC	-1	21068*	4	3
COc1ccccc1C(=O)Nc1ccc(S(=O)(=O)N2CCCCC2)cc1	2	3783	14	0
CC(c1nc2ccccc2c(=O)[nH]1)N1CCN(S(=O)(=O)c2ccc(F)c(Cl)c2)CC1 (stereo unspecified)	-5	3915	-6	0
C=CCCC(=O)N1C[C@H]2CON(C)[C@H]2C[C@H]1c1ccc(N2CCCCC2)cc1	6	7419	2	0
O=C(CN1C(=O)CCSc2ccccc21)Nc1ccccc1	-1	11204	-7	-1
Cc1ccc(CN2C(=O)CCC2C(=O)NCc2cccnc2)cc1 (stereo unspecified)	-6	21210*	2	4
CC(=O)c1ccc(OC2(C)CCN(Cc3ccc4c(c3)OCCO4)C2)cc1 (stereo unspecified)	-2	4113	-6	0
NC(c1csc(NC(=O)c2cccc(OC(F)(F)F)c2)n1)c1ccccc1Cl (stereo unspecified)	-1	3817	-16	-1
O=C(Nc1ccccc1)c1cc(C2CCCCN2S(=O)(=O)Cc2cccc(C(F)(F)F)c2)on1 (stereo unspecified)	-5	3780	-9	0
CC1CCCCN1C(=O)CSc1nc2cc3c(cc2c(=O)n1Cc1ccc2c(c1)OCO2)OCO3 (stereo unspecified)	1	21942*	1	?
CS(=O)(=O)c1nc2ccccc2n1Cc1ccccc1	1	23807*	0	-1
O=C(Cn1nnc(-c2ccc(N3CCOCC3)cc2)n1)OC1CCCCC1	-3	21996*	4	2
SMILES	Anthrax LF inh2	Autofluor counter	BoNT-F LC inh	BoNT-A LC inh2
Cc1ccccc1CC(=O)N1CCC(CCC(=O)NC2CC2)CC1	-3	3488	-5	0
CCCC(C(=O)OCC)P(=O)(c1ccccc1)c1ccccc1 (stereo unspecified)	-3	23167*	1	?
COc1cccc(C(=O)CSc2nc3ccccc3n2CC(=O)N2CCOCC2)c1	-2	9737	-6	0
Nc1nnc(C(=O)c2ccccc2N)s1	0	21252*	-3	-2
O=C(O)c1ccccc1NC(=O)C1CCN(S(=O)(=O)c2ccc3c(c2)OCCO3)CC1	-2	2782	4	0
O=C1CSC(c2cccnc2)N1c1ccccc1 (stereo unspecified)	-4	5962	-4	0
N#CCCN(CCC#N)C(=O)COc1ccc(Cl)cc1Cl	-7	18547*	1	3
Cc1ccc2nc(SCC(=O)c3cc(C)n(C)c3C)[nH]c2c1	-4	2270	2	0
CC(NC(=O)c1ccc(Cl)c(S(=O)(=O)NC2CC2)c1)c1ccco1 (stereo unspecified)	0	3737	-4	0
O=S(=O)(NCc1ccccc1)c1cccc(S(=O)(=O)N2CCOCC2)c1	-1	21829*	4	2
Cc1ccc(C)c(OCCCN2CCNCC2)c1	6	4092	-39	1
O=C1NCCN1C(=O)N(c1ccccc1)c1ccccc1	4	22362*	1	1
CC(=O)Nc1sc2c(c1CN1CCN(c3ccccn3)CC1)CCCC2	-2	22350*	2	2
CC1CC(=O)Nc2ccccc2N1C(=O)CSc1ccc2ccccc2n1 (stereo unspecified)	-3	2915	-2	0
CCc1cc(=O)oc2cc(C)c(CN3CCCC3)c(O)c12	-4	17050*	-9	-2
Cc1ccc(NC(=O)O/N=C/c2ccc(N(C)C)cc2)cc1	-18	3114	-29	2
NC(=O)CSc1ncnc2c1oc1ccccc12	-9	5264	1	0
Cc1ccc(NC(=O)COC(=O)Cn2cnc3ccccc32)c(C)c1	-2	3850	-4	0
CC(C)C(=O)Nc1ccc(C(=O)c2ccccc2)cc1	0	19934*	0	-1
O=C(Nc1ccc2c(c1)OCCO2)c1cc2sccc2n1Cc1ccccc1	1	3781	14	1
O=C(CSc1ncn[nH]1)Nc1ccccc1Sc1ccccc1	-4	23235*	0	?
CCCNC(=O)c1c(N)n(-c2ccc3c(c2)OCO3)c2nc3ccccc3nc12	-4	21855*	-1	?
CC(C)C(=O)NC(C)C(c1cccs1)N1CCN(C)CC1 (stereo unspecified)	-3	23161*	-3	-3
N#C/C(=C/c1ccc(Sc2nc3ccccc3[nH]2)o1)c1ccccc1F	-2	16534*	-4	?
C1CCC2(CC1)C1=C(CCCC1)Nc1nnnn12	-5	24281*	-7	-4
Cc1ccc(S(=O)(=O)N2C(=O)CCC2C(=O)N2CCCCC2)cc1 (stereo unspecified)	-18	4194	?	0
Cc1ccnc(NC(=O)CNC(=O)c2ccc(Br)o2)c1	0	4404	9	0
CC(=O)Oc1ccc2oc3c(c2c1)C(=O)CCC3	-1	23365*	-4	-2
